Measurements as given in PubChem BioAssay.
Some of the results follow. Calls of active or inactive are those of the source.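 How the source made its calls, unless noted: active means inhibition above the average of all tested compounds plus 3 SD (cut at about 40% in these data); inactive means the rest.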

Each compound was assayed against Induced myeloid leukemia cell differentiation protein Mcl-1 (Homo sapiens) (UniProt Q07820) (assay: MCL1-BIM peptide interaction disruptors – biochemical, fluorescence polarization, triplicate, confirmation (AID 2168;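 further: 0% = DMSO wells and 100% = unlabeled Bim-BH3 control peptide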)). Settings: GST-MCL1 / FITC-Bim-BH3 fluorescence polarization; at 10.9 µM; active compounds read high.
Induced myeloid leukemia cell differentiation protein Mcl-1 (Homo sapiens), sequence (Q07820 whole entry, looked up): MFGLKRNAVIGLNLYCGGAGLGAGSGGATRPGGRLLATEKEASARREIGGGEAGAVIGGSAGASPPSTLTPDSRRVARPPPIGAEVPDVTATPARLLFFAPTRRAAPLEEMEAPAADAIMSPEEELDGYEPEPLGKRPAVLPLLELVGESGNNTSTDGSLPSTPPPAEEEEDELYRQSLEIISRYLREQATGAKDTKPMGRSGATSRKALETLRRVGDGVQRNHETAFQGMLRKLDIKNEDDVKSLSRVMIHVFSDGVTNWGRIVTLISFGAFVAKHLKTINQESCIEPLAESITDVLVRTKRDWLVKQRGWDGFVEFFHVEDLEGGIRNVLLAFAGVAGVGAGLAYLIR

Q: How did the inhibition turn out when `O=S(=O)([N-]c1nc2ccccc2nc1-[n+]1ccc(Cc2ccccc2)cc1)c1ccc(Br)s1` was run?
A: The inhibition was 33.7% (inactive).

Q: `CCCn1c(O)c(CN2CCCC(C)C2)c(C)c(C#N)c1=O` (centres undefined) was tested. Which inhibition did it give?
A: The inhibition was 39.3% (inactive).

Q: Which inhibition does the source give for `COc1ccc2[nH]c(C)c(CCN(Cc3cccs3)C(=S)Nc3ccccc3OC)c2c1` here?
A: Its inhibition is 12.4% (inactive).

Q: For `COCCn1c(N)c(NCc2ccccc2)c(=O)[nH]c1=O`, which inhibition is on record?
A: The inhibition was 62.8% (active).

Q: For `COc1ccc(C2C=C(c3ccc(Br)cc3)Nc3nc(NS(C)(=O)=O)nn32)cc1` (centres undefined), which inhibition is on record?
A: The inhibition was 167% (active).

Q: Which inhibition does the source give for `O=C(C1=C(O)C(=O)N(c2ncccn2)C1c1cccs1)c1ccco1` (centres undefined) here?
A: The inhibition was 88.2% (active).

Q: `CN(C)c1ccc(Nc2c3c4c(cccc4n(C)c2=O)C(=O)c2ccccc2-3)cc1` was tested. Which inhibition did it give?
A: The inhibition was 91.2% (active).

Q: For `O=c1[nH]c2ccccc2n2c(-c3ccccc3)nnc12`, which inhibition is on record?
A: Its inhibition is 34.5% (inactive).

Q: How did the inhibition turn out when `COC/C=C/C1=CC2=CC(=O)C(C)(OC(=O)CCC(=O)OC)C(=O)C2=CO1` (centres undefined) was run?
A: The inhibition was 59.1% (active).

Q: `Cc1ccc(C2Nc3cccc4cccc(c34)N2)cc1` was tested. Which inhibition did it give?
A: The inhibition was 13.8% (inactive).

Q: With `Cc1ccc(C(=O)O)cc1-c1ccc(/C=C2\SC(=O)N(CC(=O)Nc3ccc4c(c3)OCO4)C2=O)o1` as the compound, how does the inhibition read?
A: The inhibition was 60.8% (active).

Q: With `N/C(=N\OC(=O)CCc1ccccc1)c1ccc(Cl)cc1` as the compound, how does the inhibition read?
A: Its inhibition is -0.05% (inactive).

Q: How did the inhibition turn out when `CN1C(=O)/C(=C/c2ccco2)SC1=Nc1cccc(C(=O)O)c1` was run?
A: The inhibition was 125% (active).

Q: How did the inhibition turn out when `CC/C(C)=N/Nc1nc2sc3c(c2c(=O)[nH]1)CC(C)(C)OC3` was run?
A: Its inhibition is 53.8% (active).

Q: For `CN1c2ccc(C=O)c3c(C=O)ccc(c23)N(C)C1(C)C`, which inhibition is on record?
A: The inhibition was 151% (active).

Q: How did the inhibition turn out when `O=C(COC(=O)c1ccccc1C(=O)N1CCN(c2ccccc2)CC1)NCc1ccccc1` was run?
A: Its inhibition is 16.5% (inactive).

Q: With `C=CCOc1cccc(C2C(C(=O)c3ccc(C)o3)=C(O)C(=O)N2c2nnc(C)s2)c1` (centres undefined) as the compound, how does the inhibition read?
A: The inhibition was 80.5% (active).

Q: With `O=C(O)c1ccccc1N=N/C(=N/Nc1cc(S(=O)(=O)O)ccc1O)c1ccccc1` as the compound, how does the inhibition read?
A: The inhibition was 69.6% (active).

Q: With `COC(=O)[C@H]1[C@H]2C[C@H]3c4[nH]c5ccccc5c4CCN3C[C@@H]2CC[C@@H]1O` as the compound, how does the inhibition read?
A: Its inhibition is 112% (active).

Q: `CCCn1c(C2CCCN2c2nc(-c3ccc(C)cc3)cs2)nc2cc(Cl)c(N3CCCCC3)cc21` (centres undefined) was tested. Which inhibition did it give?
A: The inhibition was 15.1% (inactive).

Q: For `COc1ccc(Nc2cc(Cl)ccc2C(=O)O)cn1`, which inhibition is on record?
A: The inhibition was 53.5% (active).

Q: For `Oc1ccc2ccccc2c1N=Nc1nccs1`, which inhibition is on record?
A: The inhibition was -52.8% (inactive).

Q: Which inhibition does the source give for `COCCN(CCOC)c1nc(N)c2c(N)nc3c(c2c1C#N)CC(=O)N3Cc1ccc(Cl)cc1` here?
A: Its inhibition is 4.93% (inactive).

Q: `COC(=O)C[n+]1cccc2ccccc21` was tested. Which inhibition did it give?
A: Its inhibition is 173% (active).

Q: How did the inhibition turn out when `Cc1ccc(NC(=O)c2cc(-c3ccc(C)o3)nc3ccccc23)nc1` was run?
A: Its inhibition is 41.7% (active).

Q: How did the inhibition turn out when `O=c1[nH]c(=S)[nH]c2[nH]c(=S)[nH]c12` was run?
A: The inhibition was 98.7% (active).

Q: Which inhibition does the source give for `Cc1ccc(C(=O)NC(=S)Nc2ccc(N3CCOCC3)cc2)cc1` here?
A: The inhibition was 8.72% (inactive).

Q: For `Fc1ccc(CNc2nc3ccccc3n3nnnc23)cc1`, which inhibition is on record?
A: The inhibition was 41.3% (active).

Q: For `O=C(COC(=O)Cn1cnc2ccccc21)Nc1cccc2c1C(=O)c1ccccc1C2=O`, which inhibition is on record?
A: The inhibition was 73.3% (active).

Q: With `COC(=O)c1sc(NC(=S)NC(=O)c2ccc(C)cc2)nc1C` as the compound, how does the inhibition read?
A: Its inhibition is 19.3% (inactive).

Q: How did the inhibition turn out when `COc1cc([C@H](Cc2ccccc2)NC(C)=O)oc(=O)c1` was run?
A: The inhibition was 40.9% (active).

Q: For `O=C1c2ccccc2C(=O)c2c1cccc2N1CCN(CCO)CC1`, which inhibition is on record?
A: Its inhibition is 58.3% (active).

Q: `C1=C(N2CCOCC2)/C(=C/c2nc3ccccc3[nH]2)CC1` was tested. Which inhibition did it give?
A: Its inhibition is 63% (active).

Q: How did the inhibition turn out when `COc1ccc(Cl)cc1NC(=O)CCS(=O)(=O)c1ccc(Br)cc1` was run?
A: The inhibition was 46.5% (active).

Q: How did the inhibition turn out when `Cc1nnc(NC(=O)/C=C/c2ccco2)s1` was run?
A: The inhibition was 16.8% (inactive).

Q: With `C=CCNc1nnc(SCC(=O)N2CCCCC2)c2ccccc12` as the compound, how does the inhibition read?
A: The inhibition was 67.8% (active).

Q: Which inhibition does the source give for `CC(C)(C)OC(=O)NCCCC1=CC2=CC(=O)C(C)(OC(=O)c3ccco3)C(=O)C2=CO1` (centres undefined) here?
A: Its inhibition is 36.3% (inactive).

Q: Which inhibition does the source give for `Cc1ccc(S(=O)(=O)C(C#N)c2nc3ccccc3nc2N2CCCC2)cc1C` (centres undefined) here?
A: The inhibition was 82.8% (active).

Q: Which inhibition does the source give for `Cc1ccc(/C=C(\C#N)C(=O)Nc2cccc3ncccc23)o1` here?
A: Its inhibition is 43.1% (active).

Q: For `Cn1c2ccccc2c(=O)c2c(=O)n(Cc3ccco3)c(COc3ccccc3)nc21`, which inhibition is on record?
A: Its inhibition is 60.8% (active).

The compounds below were run against Glutathione S-transferase omega-1 (Homo sapiens) (UniProt P78417) (assay: recombinant GSTO1 blockers, retest – biochemical, fluorescence polarization, triplicate, counter-screen for RBBP9 inhibitor project, confirmation (AID 2176;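 active means inhibition above the primary screen's cutoff, its mean inhibition plus 3 SD, cut at about 35% in these data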;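 further: loss of polarization as inhibitors block binding of rhodamine sulfonate ester activity probe; 0% = GSTO1 with DMSO and 100% = wells lacking GSTO1 enzyme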)). Settings: recombinant GSTO1, probe fluorescence polarization; at 5.96 µM; active compounds read high.
Glutathione S-transferase omega-1 (Homo sapiens), sequence (P78417 whole entry, looked up): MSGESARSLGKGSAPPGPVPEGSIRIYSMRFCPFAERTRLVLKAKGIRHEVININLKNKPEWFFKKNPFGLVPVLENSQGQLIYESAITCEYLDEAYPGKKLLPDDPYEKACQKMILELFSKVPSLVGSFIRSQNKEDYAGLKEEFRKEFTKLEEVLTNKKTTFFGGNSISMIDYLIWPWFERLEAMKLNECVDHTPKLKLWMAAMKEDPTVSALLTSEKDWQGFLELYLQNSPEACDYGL

Q: How did the inhibition turn out when `O=c1[nH]c2ccccc2n2c(-c3ccccc3)nnc12` was run?
A: The inhibition was 23.1% (inactive).

Q: With `CN1c2ccc(C=O)c3c(C=O)ccc(c23)N(C)C1(C)C` as the compound, how does the inhibition read?
A: The inhibition was 63.5% (active).

Q: With `Oc1ccc2ccccc2c1N=Nc1nccs1` as the compound, how does the inhibition read?
A: The inhibition was 24.3% (inactive).

Q: For `Cc1ccc(S(=O)(=O)C(C#N)c2nc3ccccc3nc2N2CCCC2)cc1C` (centres undefined), which inhibition is on record?
A: The inhibition was 26.5% (inactive).
